Columns and labels:
Experiment in all cases: log2 ratio of Biotin-Ahx-Ub-VS probe labelling (fragment/DMSO); higher = less target engagement (more negative = stronger competition), active = hit call of the paper (q ≤ 0.05, log2 ratio ≤ -1)
Settings in all cases: compound concentration: 200 uM; treatment time: 3 h
USP19 = target: T1, USP19 (UniProt O94966)
T1 sequence (whole entry): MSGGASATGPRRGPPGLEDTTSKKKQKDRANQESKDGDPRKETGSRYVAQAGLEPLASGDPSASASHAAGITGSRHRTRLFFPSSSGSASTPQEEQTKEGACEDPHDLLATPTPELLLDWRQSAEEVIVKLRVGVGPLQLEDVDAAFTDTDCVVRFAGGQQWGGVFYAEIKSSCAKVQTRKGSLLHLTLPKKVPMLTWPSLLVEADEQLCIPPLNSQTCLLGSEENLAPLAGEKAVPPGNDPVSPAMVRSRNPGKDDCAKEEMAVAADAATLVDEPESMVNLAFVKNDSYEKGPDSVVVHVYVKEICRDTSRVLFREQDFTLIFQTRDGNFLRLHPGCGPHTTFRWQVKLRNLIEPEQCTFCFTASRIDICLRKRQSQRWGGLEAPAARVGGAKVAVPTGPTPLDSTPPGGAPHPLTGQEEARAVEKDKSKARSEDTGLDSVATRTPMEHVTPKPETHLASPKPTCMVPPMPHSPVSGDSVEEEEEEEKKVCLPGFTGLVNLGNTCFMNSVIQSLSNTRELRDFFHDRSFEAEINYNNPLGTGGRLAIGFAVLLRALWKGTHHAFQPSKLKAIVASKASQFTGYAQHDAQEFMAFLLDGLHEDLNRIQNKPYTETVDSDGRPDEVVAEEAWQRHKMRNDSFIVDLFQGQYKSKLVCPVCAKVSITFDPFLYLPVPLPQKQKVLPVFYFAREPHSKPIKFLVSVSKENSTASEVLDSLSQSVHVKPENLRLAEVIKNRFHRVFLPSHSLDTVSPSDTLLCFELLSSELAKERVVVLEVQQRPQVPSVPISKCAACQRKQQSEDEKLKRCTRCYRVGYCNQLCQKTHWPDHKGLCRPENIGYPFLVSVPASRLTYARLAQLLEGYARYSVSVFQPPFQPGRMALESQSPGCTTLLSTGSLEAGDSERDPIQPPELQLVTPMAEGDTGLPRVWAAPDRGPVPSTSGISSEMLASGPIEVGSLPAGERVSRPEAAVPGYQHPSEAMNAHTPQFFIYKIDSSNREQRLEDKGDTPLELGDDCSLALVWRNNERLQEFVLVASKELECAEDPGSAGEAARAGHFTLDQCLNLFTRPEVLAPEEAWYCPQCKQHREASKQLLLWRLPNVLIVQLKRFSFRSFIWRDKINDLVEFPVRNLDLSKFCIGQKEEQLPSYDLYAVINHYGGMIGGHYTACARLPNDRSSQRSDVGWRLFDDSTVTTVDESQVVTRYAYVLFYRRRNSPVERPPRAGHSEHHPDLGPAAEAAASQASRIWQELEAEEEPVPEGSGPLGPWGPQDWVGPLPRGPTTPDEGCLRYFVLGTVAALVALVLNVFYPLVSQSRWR
How it was run: (§1)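 Labelling with Biotin-Ahx-Ub-VS (0.5 µM final, 1 h) followed a 3 h triplicate treatment of HEK293T lysate (495 µg per sample, Tris/CHAPS/IGEPAL buffer with protease inhibitors) with fragment at 200 µM or vehicle. Labelled DUBs were NeutrAvidin-enriched, digested with LysC and trypsin, and run by diaPASEF LC-MS/MS. The values, average log2 fragment/vehicle ratios by unpaired t-test, come from global-median-normalised Spectronaut label-free quantities. Proteins with ≥2 unique peptides were used.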

USP22 = target: T2, USP22 (UniProt Q9UPT9)
T2 sequence (whole entry): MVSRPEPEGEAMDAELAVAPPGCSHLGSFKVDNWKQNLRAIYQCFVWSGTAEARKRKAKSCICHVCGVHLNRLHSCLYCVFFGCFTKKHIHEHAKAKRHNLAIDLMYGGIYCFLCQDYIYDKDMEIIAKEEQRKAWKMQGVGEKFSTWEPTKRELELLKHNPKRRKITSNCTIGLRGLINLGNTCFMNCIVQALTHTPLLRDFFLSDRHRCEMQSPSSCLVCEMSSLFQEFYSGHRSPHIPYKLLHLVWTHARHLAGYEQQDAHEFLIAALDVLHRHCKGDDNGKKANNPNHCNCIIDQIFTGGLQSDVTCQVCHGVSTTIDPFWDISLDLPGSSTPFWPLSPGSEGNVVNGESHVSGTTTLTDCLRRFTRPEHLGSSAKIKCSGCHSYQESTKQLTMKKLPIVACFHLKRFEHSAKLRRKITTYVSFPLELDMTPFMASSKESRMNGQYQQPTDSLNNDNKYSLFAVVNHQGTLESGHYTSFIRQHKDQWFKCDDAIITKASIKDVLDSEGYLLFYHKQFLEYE
How it was run: as §1

USP24 = USP24 (UniProt Q9UPU5)
Sequence of USP24 (Q9UPU5 whole entry): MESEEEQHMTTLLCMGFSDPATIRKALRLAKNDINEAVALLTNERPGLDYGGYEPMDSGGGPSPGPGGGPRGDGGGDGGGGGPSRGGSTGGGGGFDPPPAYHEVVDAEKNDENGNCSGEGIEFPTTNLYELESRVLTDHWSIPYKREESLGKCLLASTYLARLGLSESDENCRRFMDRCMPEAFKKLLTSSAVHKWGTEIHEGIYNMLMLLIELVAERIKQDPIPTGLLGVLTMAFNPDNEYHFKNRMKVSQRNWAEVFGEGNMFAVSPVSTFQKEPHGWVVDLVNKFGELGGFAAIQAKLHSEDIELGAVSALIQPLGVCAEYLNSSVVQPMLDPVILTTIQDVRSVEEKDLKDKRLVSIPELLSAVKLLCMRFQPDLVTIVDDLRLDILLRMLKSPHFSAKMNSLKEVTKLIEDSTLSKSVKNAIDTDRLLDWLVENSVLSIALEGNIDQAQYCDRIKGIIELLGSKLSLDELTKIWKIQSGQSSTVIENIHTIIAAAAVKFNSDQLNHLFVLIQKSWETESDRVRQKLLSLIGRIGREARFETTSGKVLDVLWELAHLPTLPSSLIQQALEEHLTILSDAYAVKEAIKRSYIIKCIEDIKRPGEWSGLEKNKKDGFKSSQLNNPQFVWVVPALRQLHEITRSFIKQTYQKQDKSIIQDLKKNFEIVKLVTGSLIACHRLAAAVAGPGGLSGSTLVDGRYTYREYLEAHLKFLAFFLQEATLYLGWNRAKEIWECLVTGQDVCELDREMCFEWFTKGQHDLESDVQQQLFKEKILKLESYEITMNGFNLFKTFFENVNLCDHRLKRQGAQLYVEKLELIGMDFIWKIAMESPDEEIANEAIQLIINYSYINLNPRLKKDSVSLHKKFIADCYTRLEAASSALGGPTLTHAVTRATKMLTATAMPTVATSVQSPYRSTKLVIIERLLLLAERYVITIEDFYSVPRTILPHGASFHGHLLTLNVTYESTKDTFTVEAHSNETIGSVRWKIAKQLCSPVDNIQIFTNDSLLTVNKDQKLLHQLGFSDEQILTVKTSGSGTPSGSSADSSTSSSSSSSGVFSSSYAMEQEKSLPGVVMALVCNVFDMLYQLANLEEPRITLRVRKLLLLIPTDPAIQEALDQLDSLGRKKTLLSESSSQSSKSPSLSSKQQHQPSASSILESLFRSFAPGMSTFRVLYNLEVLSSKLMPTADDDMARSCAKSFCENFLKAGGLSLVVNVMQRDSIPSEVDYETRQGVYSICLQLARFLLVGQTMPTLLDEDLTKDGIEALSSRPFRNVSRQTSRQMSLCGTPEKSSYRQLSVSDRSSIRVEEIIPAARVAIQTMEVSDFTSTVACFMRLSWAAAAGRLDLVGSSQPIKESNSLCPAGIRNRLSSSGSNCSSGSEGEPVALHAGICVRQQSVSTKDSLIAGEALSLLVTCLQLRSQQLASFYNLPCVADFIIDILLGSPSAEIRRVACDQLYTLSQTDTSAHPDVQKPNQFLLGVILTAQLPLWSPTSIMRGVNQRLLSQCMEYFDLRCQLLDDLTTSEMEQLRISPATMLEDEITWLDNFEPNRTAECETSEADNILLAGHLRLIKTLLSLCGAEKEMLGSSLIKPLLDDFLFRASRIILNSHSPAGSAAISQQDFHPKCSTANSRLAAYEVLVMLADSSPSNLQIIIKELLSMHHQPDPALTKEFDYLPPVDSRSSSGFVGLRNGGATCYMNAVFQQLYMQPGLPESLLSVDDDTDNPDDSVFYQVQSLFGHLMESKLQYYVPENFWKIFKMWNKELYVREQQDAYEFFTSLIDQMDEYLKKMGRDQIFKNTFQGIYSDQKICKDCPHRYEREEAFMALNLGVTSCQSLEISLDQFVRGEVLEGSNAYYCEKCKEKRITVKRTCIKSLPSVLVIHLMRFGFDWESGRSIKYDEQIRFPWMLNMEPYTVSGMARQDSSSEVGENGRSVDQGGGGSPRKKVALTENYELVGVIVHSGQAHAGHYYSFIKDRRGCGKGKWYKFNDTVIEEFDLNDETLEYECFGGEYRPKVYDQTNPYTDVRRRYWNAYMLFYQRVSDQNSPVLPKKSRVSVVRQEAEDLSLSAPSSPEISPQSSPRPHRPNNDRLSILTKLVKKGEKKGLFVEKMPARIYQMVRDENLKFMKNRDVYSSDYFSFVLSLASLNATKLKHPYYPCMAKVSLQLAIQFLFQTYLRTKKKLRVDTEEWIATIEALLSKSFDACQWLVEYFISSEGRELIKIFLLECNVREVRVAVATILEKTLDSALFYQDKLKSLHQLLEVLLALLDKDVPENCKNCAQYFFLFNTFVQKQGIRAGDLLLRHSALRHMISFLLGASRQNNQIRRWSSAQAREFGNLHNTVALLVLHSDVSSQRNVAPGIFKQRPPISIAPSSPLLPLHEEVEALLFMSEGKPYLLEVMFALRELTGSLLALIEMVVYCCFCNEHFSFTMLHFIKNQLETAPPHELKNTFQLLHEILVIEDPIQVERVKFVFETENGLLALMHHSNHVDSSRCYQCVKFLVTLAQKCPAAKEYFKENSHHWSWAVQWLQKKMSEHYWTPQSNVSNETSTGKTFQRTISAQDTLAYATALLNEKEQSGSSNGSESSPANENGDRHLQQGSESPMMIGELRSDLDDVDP
How it was run: as §1

USP25 = target: T3, USP25 (UniProt Q9UHP3)
T3 sequence (whole entry): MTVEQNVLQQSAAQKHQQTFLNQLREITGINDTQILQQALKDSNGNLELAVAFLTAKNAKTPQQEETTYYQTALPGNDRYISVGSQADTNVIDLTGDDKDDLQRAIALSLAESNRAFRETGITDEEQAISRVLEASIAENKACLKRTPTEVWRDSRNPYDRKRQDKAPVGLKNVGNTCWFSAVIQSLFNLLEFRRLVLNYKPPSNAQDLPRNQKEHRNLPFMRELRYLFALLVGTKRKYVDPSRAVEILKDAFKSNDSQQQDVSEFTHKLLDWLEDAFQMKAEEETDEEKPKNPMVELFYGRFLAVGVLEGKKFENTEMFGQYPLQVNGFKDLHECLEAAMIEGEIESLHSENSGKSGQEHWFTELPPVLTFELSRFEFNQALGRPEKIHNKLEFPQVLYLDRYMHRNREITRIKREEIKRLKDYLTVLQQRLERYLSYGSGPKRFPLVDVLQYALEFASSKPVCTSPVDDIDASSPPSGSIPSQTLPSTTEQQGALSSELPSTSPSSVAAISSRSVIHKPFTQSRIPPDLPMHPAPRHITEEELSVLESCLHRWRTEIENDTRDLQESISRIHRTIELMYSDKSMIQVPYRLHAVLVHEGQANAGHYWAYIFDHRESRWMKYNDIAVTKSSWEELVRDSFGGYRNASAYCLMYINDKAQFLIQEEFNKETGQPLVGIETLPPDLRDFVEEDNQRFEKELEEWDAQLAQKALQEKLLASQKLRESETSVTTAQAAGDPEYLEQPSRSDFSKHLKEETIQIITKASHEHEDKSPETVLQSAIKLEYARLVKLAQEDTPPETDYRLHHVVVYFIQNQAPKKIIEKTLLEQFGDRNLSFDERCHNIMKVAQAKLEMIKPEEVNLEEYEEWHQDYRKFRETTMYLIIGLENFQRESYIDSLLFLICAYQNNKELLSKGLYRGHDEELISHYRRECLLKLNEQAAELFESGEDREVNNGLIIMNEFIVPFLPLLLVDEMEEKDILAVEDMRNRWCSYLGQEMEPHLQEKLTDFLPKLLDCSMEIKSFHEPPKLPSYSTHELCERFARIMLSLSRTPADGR
How it was run: as §1

USP28 = target: T4, USP28 (UniProt Q96RU2)
T4 sequence (whole entry): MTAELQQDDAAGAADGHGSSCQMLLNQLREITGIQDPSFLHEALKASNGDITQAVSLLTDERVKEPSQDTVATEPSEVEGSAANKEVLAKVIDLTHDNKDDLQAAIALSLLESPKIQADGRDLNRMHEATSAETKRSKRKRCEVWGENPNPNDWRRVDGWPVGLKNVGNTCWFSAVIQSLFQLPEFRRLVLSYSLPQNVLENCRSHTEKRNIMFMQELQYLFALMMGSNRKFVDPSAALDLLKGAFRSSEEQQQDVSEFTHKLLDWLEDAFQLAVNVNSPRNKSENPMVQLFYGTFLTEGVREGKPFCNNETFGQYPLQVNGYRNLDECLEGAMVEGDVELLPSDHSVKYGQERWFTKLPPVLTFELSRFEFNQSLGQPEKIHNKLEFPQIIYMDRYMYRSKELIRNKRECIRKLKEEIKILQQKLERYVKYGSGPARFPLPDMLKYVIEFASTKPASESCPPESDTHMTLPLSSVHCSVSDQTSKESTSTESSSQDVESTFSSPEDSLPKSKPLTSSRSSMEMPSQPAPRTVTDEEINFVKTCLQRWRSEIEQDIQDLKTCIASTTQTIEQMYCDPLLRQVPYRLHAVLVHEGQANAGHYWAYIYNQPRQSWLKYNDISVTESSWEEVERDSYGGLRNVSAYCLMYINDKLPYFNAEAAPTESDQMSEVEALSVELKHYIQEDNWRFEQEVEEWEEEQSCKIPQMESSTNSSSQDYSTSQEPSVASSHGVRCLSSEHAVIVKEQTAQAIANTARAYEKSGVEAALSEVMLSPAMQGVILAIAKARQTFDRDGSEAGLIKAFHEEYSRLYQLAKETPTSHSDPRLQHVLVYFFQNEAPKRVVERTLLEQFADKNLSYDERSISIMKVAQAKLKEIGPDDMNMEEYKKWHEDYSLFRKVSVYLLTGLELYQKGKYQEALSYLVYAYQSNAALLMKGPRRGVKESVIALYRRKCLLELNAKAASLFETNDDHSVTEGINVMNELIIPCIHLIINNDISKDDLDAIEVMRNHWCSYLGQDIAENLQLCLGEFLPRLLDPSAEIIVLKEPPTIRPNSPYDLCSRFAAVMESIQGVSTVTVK
How it was run: as §1

Measured: log2 ratio of Biotin-Ahx-Ub-VS probe labelling

Cc1ccc(-c2nnc(C)[nH]2)c(NC(=O)CCl)c1
inactive: USP19 0.0362 | USP22 0.0459 | USP24 -0.204 | USP25 -0.734 | USP28 -0.643
